HepG2 viability – HepG2 cytotoxicity, counter-screen for TGF-b inhibitors; HepG2 CAGA-GFP viability, ATP luminescence, 18 h; Potency, µM (highest dose often 46.1 µM), for the others: at the highest dose activity change, negative = cytotoxicity, usual class: cytotoxic; 410,000 compounds, 0.76% hits; AID 588856
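CellTiter-Glo luminescence gave cytotoxicity after 18 hours at 37 degrees C. The cells were HepG2 CAGA-GFP in 1% FBS DMEM, stimulated with 500 pg/mL TGF-beta after compound addition. %Activity was normalised to no-cell wells (complete cell-killing) and DMSO (no toxicity), and curves were fitted and classified.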
ATXN2 expr inh – reduces ATXN2 reporter expression in HEK-293 cells; HEK-293 ATXN2-luciferase reporter, luminescence, 24 h; Potency, µM (titrated, usually from 57 µM), for inactives: at the top dose activity change, negative = inhibition, usual class: inhibitors; 360,000 compounds, 0.72% hits; AID 1745845; note: % is set by controls: 0 for no effect and ±100 for the full control effect; nearly all actives have a fitted effect of over 55% in size
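qHTS (up to 57 uM final) was run with 24 h compound exposure of reporter cells at 37 °C. Each well was multiplexed: SteadyGlo luminescence measured ATXN2-luciferase expression after a fluorogenic Gly-Phe-AFC viability readout (25 uM final).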
ATXN viability – viability counter-screen for ATXN expression inhibitors. AID 651635. S2 cells (HEK-293 line with an ATXN2-luciferase reporter) viability, CellTiter-Fluor protease fluorescence, 24 h. Potency, µM (highest dose often 56.7 µM), hits mostly cytotoxic. 400,000 compounds, 0.49% hits; note: nearly all actives have a fitted effect of over 40% in size
HT1080 IDH1KD tx – toxicity to HT-1080 IDH1 knockdown cells (counter line) | HT-1080 IDH1 knockdown viability, ATP luminescence, 48 h | Potency, µM (top dose mostly 46.1 µM), for inactives: at the highest dose activity, negative = toxicity, actives largely listed as cytotoxic | 360,000 compounds, 2% hits;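 note: 0% = DMSO wells and -100% = cell-free medium wells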
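% activity derives from luminescence (CellTiter-Glo), normalised to DMSO and no-cell wells. HT-1080-IDH1KD cells, 750/well, had 48 h compound exposure at 37 °C.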
TGFb SMAD3 inh – inhibitors of TGF-b signaling. HepG2 CAGA-GFP TGF-b/SMAD3 reporter, GFP fluorescence, 18 h; TGF-beta stimulated, 500 pg/mL final. Potency, µM (series often up to 46.1 µM), for the others: top-dose activity, negative = inhibition, usual class: inhibitors. 410,000 compounds, 1.2% hits. AID 588855; note: % is set by controls: 0 for no effect and ±100 for the full control effect; nearly all actives have a fitted effect of over 65% in size
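TGF-beta reporter screen: HEPG2 CAGA-GFP, 1% FBS, 500 pg/mL TGF-beta final, 18 h; per-cell GFP summed per well; curves fitted and categorized by class.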
HT1080NT lethal – kills 2HG-producing HT-1080-NT fibrosarcoma cells; AID 686970; Potency, µM (titrated, usually from 46.1 µM), inactives show top-dose activity, negative = less viability, actives largely listed as cytotoxic; HT-1080-NT fibrosarcoma viability, CellTiter-Glo ATP luminescence, 48 h; 360,000 compounds, 1.6% hits;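 note: NT is the 2HG producing partner of a matched IDH1 knockdown line; 0% = DMSO-treated cells and -100% = media-only wells without cells; nearly all actives have a fitted effect of over 55% in size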
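Compounds were tested in concentration-response format on HT-1080-NT cells for 48 hours at 37 degrees C. Cell viability came from CellTiter-Glo luminescence; curves were classified by r2, response magnitude and activity.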
* = called active by the depositor; i = inactive; ? = inconclusive; / = no result given; [ ] = another dose, or the depositor's remark. Compounds with a hit are over-represented: about 3.8% of the library has one in this group of screens. Calls come from the whole dose curve; as a rule, active = well fitted curve in the direction sought with a large enough effect; inconclusive = small, poorly fitted or top-dose-only effect, or another doubt; inactive = no such curve, though single readings can be large; an effect the other way counts as inactive or inconclusive. Potency is the fitted concentration of half-maximal effect.

SMILES	HepG2 viability	ATXN2 expr inh	ATXN viability	HT1080 IDH1KD tx	TGFb SMAD3 inh	HT1080NT lethal
CCn1c(-c2cccc(OC)c2)nc2cc(NC(C)=O)cc(C(=O)N(C)CC3COCCO3)c21 (stereo not drawn)	/	/	i	/	/	/
CCc1ccc(NS(=O)(=O)c2ccc3[nH]cc(C(=O)NCc4ccc(C)cc4)c(=O)c3c2)cc1	20µM*	?	i	/	?	/
CC(=O)OC1[C@H](Oc2c(O)c(C)c3c4c2[C@@H](C)CC[C@@H]4[C@@H](C)C[C@@H]3C=C(C)C)OC[C@@H](O)[C@@H]1O (stereo partly drawn)	-48%	3%	i	10%	11µM*	-22%
Cc1cccc(-n2cc(-c3ccccc3)c3c(NC(C)C)ncnc32)c1	-16%	/	/	/	-32%	/
Nc1c(C(=O)c2ccc(Cl)cc2)sc2nsc(SCCN3CCOCC3)c12	2%	?	i	19%	3%	15%
CC(=O)c1cn(CCOc2cc(C)ccc2C)c2ccccc12	-1%	-24%	i	9.2µM*	-5%	?
Cc1ccc2[nH]cc(C(c3ccccc3)c3ccc(Cl)s3)c2c1 (stereo not drawn)	11µM*	?	?	/	?	/
COc1ccc(CNC(=O)COc2ccc(C(=O)c3ccc(F)cc3)cc2)cc1	-27%	-27%	i	5.2µM*	?	?
CCN(CC)CCOC(=O)/C=C/c1ccccc1	-18%	/	i	0%	-15%	1%
COc1ccc(CCCNC(=O)C2Cc3c(-c4cccc(C(C)=O)c4)ccnc3O2)cc1 (stereo not drawn)	-1%	-20%	?	?	?	?
CC1CC(C)CN(C(C(=O)NC2CCCCC2)c2cc3ccccc3o2)C1 (stereo not drawn)	-24%	-32%	i	?	16µM*	?
CCCCn1c2ccccc2c2nnc(SCC(=O)Nc3ccc(NC(C)=O)cc3)nc21	-15%	5%	i	/	16%	/
Cn1c(=O)n(C)c2cc(N3CCCCC3)c(NC(=O)c3c(F)cccc3F)cc21	-37%	-16%	i	/	-42%	/
Cc1c(C(=O)NN2CCCCC2)nn(-c2ccc(Cl)cc2Cl)c1-c1ccc(Cl)cc1	/	?	i	/	/	/
CN(C)CCCOC1(Cc2ccccc2)CCCCCC1	/	-8%	i	/	/	/
CS(=O)(=O)c1ccc(C(=O)OCc2nnc(-c3ccc(Cl)cc3)o2)cc1[N+](=O)[O-]	-83%	?	/	18µM*	?	?
O=C(N/N=C/c1ccc2c(c1)OCO2)c1cc(-c2ccncc2)nc2ccccc12	-1%	-2%	i	2.6µM*	-31%	?
COc1ccc(/C=C/C(=O)c2c(O)c(OC)c3occc3c2OC)cc1OC	/	/	/	11µM*	/	18µM*
O=C(/C=C/c1ccc(O)cc1)c1ccc(NC2=C(N3CCCCC3)C(=O)c3ccccc3C2=O)cc1	-61%	?	?	?	6.3µM*	-19%
NNC(=O)c1sccc1OCc1ccc(F)cc1	-1%	-19%[11.3 µM]	i	2%	-2%	3%
COc1ccc(CN(C)C(=O)c2cccc(NC(=O)CC3SC(N4CCCCC4)=NC3=O)c2)c(OC)c1 (stereo not drawn)	-13%	20µM*	?	-27%	-28%	?
C[n+]1c2n(c3ccccc31)N=C(c1ccc(-c3ccccc3)cc1)CS2	-5%	/	?	?	?	?
COc1ccccc1NC(=O)/C=C\c1ccco1	-8%	75%	i	3%	-5%	10%
CCC(CC)C(=O)Nc1nnc(S(=O)(=O)N(C)c2cc(C)cc(C)c2)s1	-25%	/	/	/	-3%	/
CCCN1C(=O)C(=O)c2cc(C)ccc21	7%	0%	?	?	4%	?
SMILES	HepG2 viability	ATXN2 expr inh	ATXN viability	HT1080 IDH1KD tx	TGFb SMAD3 inh	HT1080NT lethal
O=C(Nc1ccc(N2CCCCC2)cc1)c1ccc([N+](=O)[O-])o1	-68%	4%	?	2.3µM*	?	4.6µM*
Cc1ccc(C(=O)N(Cc2cc3cccc(C)c3nc2N(C)C)CC2CCCO2)cc1 (stereo not drawn)	/	/	i	/	/	/
C#Cc1ccc(NC(=O)C2(C)CCN2C(=O)Cc2ccc(C(C)(C)C)cc2)cc1 (stereo not drawn)	-20%	0%	?	10µM*	-30%	?
COc1cccc2c1C(=O)/C(=C\c1ccc(N(C)C)cc1)C2	-3%	/	/	/	46%	/
N#Cc1nc(-c2cccs2)oc1NCc1ccc2c(c1)OCO2	7.9µM*	10%	i	-26%	-1%	-22%
COc1ccc(CCNC(=S)N2CCC(C(=O)c3ccc(F)cc3)CC2)cc1OC	-36%	/	i	?	11µM*	-17%
Cc1nn(Cc2c(Cl)cccc2Cl)c(C)c1NC(=O)c1cn(-c2ccccc2)nc1-c1ccccc1	-2%	13µM*	13µM*	4.1µM*	-21%	3.7µM*
CCc1ccccc1NC(=O)c1ccc2nc(C(C)C)oc2c1	-32%	/	/	/	?	/
NC(=O)CSc1nnc(-c2ccccn2)n1Cc1ccco1	-2%	-12%	i	-1%	25%	10%
Cc1ccc(-c2cc(C(=O)N/N=C/c3ccc([N+](=O)[O-])o3)c3ccccc3n2)o1	11µM*	-26%	i	?	14µM*	?
O=C(Cc1ccccc1)Nc1c(C(=O)Nc2ccccc2F)oc2ccccc12	5%	-6%	i	/	10%	/
CCC1CN(C(=O)N2CCC(C(=O)NCCc3ccccc3Cl)CC2)c2cc(C)ccc2O1 (stereo not drawn)	-34%	/	/	/	11µM*	/
OC(c1ccccc1)(c1nc(-c2cc(F)cc(F)c2)cs1)C(F)(F)F (stereo not drawn)	-106%	?	/	?	?	?
CCn1ncc(C2=NOC(C(=O)NCc3ccc(Cl)cc3)C2)c1C (stereo not drawn)	-4%	-20%	?	6.3µM*	-15%	4.5µM*
CCOc1ccc(/C=C/C(=O)c2cc(Br)ccc(=O)c2O)cc1	-55%	-14%	/	23µM*	7.9µM*	?
CC1(Cc2cc(Cl)ccc2C(F)(F)F)C(=O)Nc2cc(F)ccc21 (stereo not drawn)	-85%	?	?	?	?	?

Source: PubChem
